KB-3-1 cytotox: kills parental KB-3-1 adenocarcinoma cells | KB-3-1 viability, CellTiter-Glo ATP luminescence, 72 h | Potency, µM (series often up to 46.1 µM), actives largely listed as cytotoxic | 1.4% of 400,000 active; also: % is scaled to controls: 0 for no effect and ±100 for the full control effect; nearly all actives have a fitted effect of over 60% in size
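Screening of KB-3-1 cells (DMEM, 10% FBS, phenol-red free) ran from lowest to highest compound concentration; after 72 h at 37 °C viability was read luminescently and curves fitted.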
SW480 rerep: DNA re-replication induction in SW480 cells; SW480 DNA re-replication, Hoechst DNA content imaging, 48 h; Potency, µM (highest dose often 46.1 µM), without a hit: at the highest dose re-replication activation, hits mostly activators; 1.8% of 340,000 active; AID 624297; also: % of control where 0% means no effect; nearly all actives have a fitted effect of over 55% in size
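250 cells/well; 23 nL cpd via pin tool; 48 hr, 37 C, 5% CO2; Hoechst 40 min; imager read of total nuclear intensity, ex 405/em 500-530 nm.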
KB-V1 MDR tox: kills drug-selected multidrug resistant KB-V1 cells. Potency, µM (highest dose often 46.1 µM), usual class: cytotoxic. 3.4% of 400,000 active. KB-V1 MDR cells viability, CellTiter-Glo, 72 h; also: % is scaled to controls: 0 for no effect and ±100 for the full control effect; nearly all actives have a fitted effect of over 60% in size
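Drug-selected KB-V1 cells, grown in DMEM lacking phenol red with 10% FBS, receive compound titrations; after three days at 37 degrees C, surviving cell ATP is quantified by CellTiter-Glo luminescence and responses normalized and curve-fitted.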
ELG1 repair inh: ELG1-dependent DNA repair inhibition | HEK293T ELG1-luciferase reporter, luminescence, 16 h; DNA damage induced by 5-fluorouridine | Potency, µM (series often up to 46.1 µM), inactives show top-dose activity change, negative = inhibition, actives largely listed as inhibitors | 2.3% of 330,000 active; also: % is scaled to controls: 0 for no effect and ±100 for the full control effect; nearly all actives have a fitted effect of over 55% in size
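Luminescence from the luciferase reporter, measured 30 min after ONE-Glo reagent at room temperature, was the read-out. Beforehand, 2,000 cells per well were exposed for 16 hr at 37 °C to 5-fluorouridine together with compound or vehicle.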
MCF10A rerep: inducers of DNA re-replication in MCF 10A breast cells | 2.9% of 350,000 active | Potency, µM (titrated, usually from 46.1 µM), for inactives: at the top dose activity, positive = re-replication, actives largely listed as activators | AID 624296 | MCF 10A DNA re-replication, Hoechst nuclear intensity, 48 h; also: % of control where 0% means no effect; nearly all actives have a fitted effect of over 50% in size
* hit, by the source's call; i = inactive; ? = inconclusive; . = no result given; [ ] = another dose, or the depositor's remark. In the library only some 8.2% were active in any assay of this set; here they are far more common. Calls follow the shape of the dose curve; as a rule, active = well fitted curve in the direction sought with a large enough effect; inconclusive = small, poorly fitted or top-dose-only effect, or another doubt; inactive = no such curve, though single readings can be large; an effect the other way counts as inactive or inconclusive. Potency is read from the fitted curve at half-maximal effect.

SMILES | KB-3-1 cytotox | SW480 rerep | KB-V1 MDR tox | ELG1 repair inh | MCF10A rerep
COC(=O)c1ccc(NC(=O)c2cc(-c3ccncc3)nc3ccccc23)cc1 | 23µM* | 6% | i | -23% | 21%
CCOC(=O)c1c(NC(=O)COC(=O)c2ccc(Cl)nc2)sc(C)c1C | i | . | i | . | .
CCN(C(=O)CSc1nc2cc(C(=O)OC)ccc2c(=O)n1Cc1ccco1)c1cccc(C)c1 | i | -9% | ? | 7.3µM* | -2%
Cc1ccc(S(=O)(=O)N2C[C@H]3C(=O)C[C@@H](c4ccccc4)N(S(=O)(=O)c4ccc(C)cc4)[C@H]3C[C@H]2c2ccccc2Cl)cc1 | i | . | i | . | .
O=C(Nc1ncc2c(n1)-c1ccccc1CC2)c1cccc(Cl)c1 | 10µM* | ? | ? | ? | 13µM*
CCCCCCCCNCCS(=O)(=O)NC1CCCCC1 | i | 2% | i | . | ?
COc1ccc(C(=O)C2CCCN(C(=O)c3noc4c3CCCC4)C2)c(C)c1 (centres undefined) | i | -31% | i | 26µM* | ?
Brc1ccc(CNc2ccc3ncccc3c2)cc1 | ? | -5% | ? | ? | 15µM*
Cc1ccc(/C=C/c2onc(C)c2S(=O)(=O)N2CCC(C(=O)N3CCN(c4ccccc4F)CC3)CC2)cc1 | i | . | i | . | .
C=CCn1c(SCC(=O)Nc2cc3oc4ccccc4c3cc2OC)nnc1-c1cnccn1 | ? | 9% | i | 12µM* | -3%
CC1CC(C)CN(C(=O)C(NS(=O)(=O)c2ccc(Br)s2)c2ccccc2)C1 (centres undefined) | i | -97% | i | -15% | 16µM*
COc1ccc(S(=O)(=O)N2CCOCC2)cc1NC(=O)c1ccc(SC)cc1OC | i | . | ? | . | .
COC(=O)c1ccc2c(=O)n(CCN3CCOCC3)c(SCC(=O)C(C)(C)C)nc2c1 | i | 1% | 10µM* | ? | 0%
Nc1n[nH]c2cc(=O)n(-c3cccc(C(F)(F)F)c3)nc12 | i | 7.3µM* | i | ? | -2%
CN(Cc1ccc(OC(F)F)cc1)C(=O)C1CCN(S(=O)(=O)c2ccc3c(c2)OCCO3)CC1 | i | -10% | i | 7.3µM* | 29%
CCCCN(CCCC)C(=O)c1sc2nc(N3CCOCC3)c3c(c2c1N)CCCC3 | i | ? | i | ? | ?
CCCCNC(=O)c1cc2nc(-c3ccc(OC)cc3)cc(C(F)(F)F)n2n1 | i | . | i | . | .
CC(OC(=O)CCC(=O)c1ccc(F)cc1)C(=O)NC1CCCCC1C (centres undefined) | i | -1% | i | 3% | 6%
Cc1nc(Nc2ccc(Cl)c(Cl)c2)sc1C(=O)Nc1ccccc1 | ? | 28% | i | ? | 23µM*
COc1cc(Nc2ncc3c(n2)CCN(Cc2ccc(OC(C)C)c(OC)c2)C3)cc(OC)c1 | i | . | i | . | .
COc1cc(-c2nc(-c3ccc4c(c3)-c3ccccc3S4(=O)=O)c(-c3ccccc3)[nH]2)cc(OC)c1OC | i | 5%[9.22 µM] | i | 2.6µM* | ?
CCOc1ccc(CN(C)C(C)C(=O)Nc2ccc([N+](=O)[O-])cc2Cl)cc1OC (centres undefined) | i | -6% | i | 15µM* | -11%
C[C@H](CO)N1C[C@H](C)[C@@H](CN(C)Cc2ccc(-c3ccccc3)cc2)Oc2c(NC(=O)Nc3ccc4c(c3)OCO4)cccc2C1=O | ? | -9% | i | 23µM* | ?
FC(F)(F)Oc1ccc(Nc2nc(N3CCOCC3)nc(N3CCOCC3)n2)cc1 | i | 21µM* | i | ? | ?
O=C(NCc1ccccc1)C1(C(F)(F)F)CC(CCCO)CCCO1 (centres undefined) | i | 22% | i | . | 5%
Cc1ccc(NC(=O)c2ccc(S(=O)(=O)N3CCCC3)cc2)cc1 | i | 0% | 23µM* | . | 15%
COC(=O)[C@@]1(Cc2ccc(F)cc2)[C@H]2c3cc(C(=O)N4CCCC4)n(CCc4ccc(OC)c(Br)c4)c3C[C@H]2CN1C(=O)c1ccccc1 | 26µM* | . | ? | . | .
Cc1ccccc1-n1c(SCC(=O)Nc2ccccc2Cl)nc2n[nH]c(C)c2c1=N | ? | -6% | i | -3% | ?
COc1ccc(CNC(=O)CCS(=O)(=O)c2ccc3c(c2)CC(C)N3C(=O)C2CC2)cc1 (centres undefined) | ? | 7% | i | ? | ?

Bioassay records: PubChem, National Center for Advancing Translational Sciences (NCATS)
